The OligoGym collection

What follows are sequences tested against CA4 (assay: pooled miR-30 sensor sort-seq; sequence = guide strand). Details: shRNA.
Note: reference of the scale not given here.

| Sequence | sensor-assay potency score (higher = more potent) |
| --- | --- |
| TTGTCCACCTTTGCCTTGGTGG | -0.751 |
| AATTTCGTCTTCAGGGTCCTGG | 0.0795 |
| ATGTACTATGTGCATCTCCATG | -2 |
| TTATATGGCAAGTCGGACCAGT | 0.112 |
| TTGACTGGCACCAAGCAGGGGT | -0.145 |
| TTCTCTGTGAAGCTGAATGGGC | -0.889 |
| TGTCTGTTCCTTGTCGTAGTAC | -0.69 |
| TTGCTTCTTATCGTAGCCAGAG | -0.919 |
| TCCAGCAACATCATCACTGAGT | -1.67 |
| TTGTCGTAGTACAGCTTCTGAG | -1.18 |
| TCGTAGTGCTCATCTCAGGTTT | -0.761 |
| TTTTTGTCCACCTTTGCCTTGG | -0.0193 |
| TTGTTCTCCAGCAACATCATCA | -1.13 |
| TGTCGTAGTACAGCTTCTGAGA | -0.691 |
| TTGAACCTCGTAGCACCAGTGT | -1.16 |
| TTGGACAGTCCACGTTTGCTTC | -0.84 |
| TTTCTCATGTACTATGTGCATC | -0.994 |
| TTTGCTTCTTATCGTAGCCAGA | -0.836 |
| TTCCTTGTCGTAGTACAGCTTC | -0.302 |

Each sequence was assayed against CA8 in the same assay as above. Details: shRNA.

| Sequence | sensor-assay potency score (higher = more potent) |
| --- | --- |
| TTTCTTTGGAATATACAGCCAT | 0.203 |
| TTAACATGTGTCCTCAGCCTTC | -1.15 |
| AAATTCTTCTATCTGTAGCTGG | 0.0203 |
| TGCAACTATGAATCCTAGCAGC | -0.939 |
| TTCGAAATTCTTCTATCTGTAG | -0.338 |
| TTCATATTAATAACAACTCTGG | -0.115 |
| TTGACTTCAGGATAACCTGAAT | -1.18 |
| TAACACATGATATATATTCATA | -0.982 |
| TTCTTTGGAATATACAGCCATT | -0.749 |
| TAGATGAAGACAAACAACGCAG | 0.00396 |
| TATCGGAATAATATCCAGGTGA | -0.367 |
| ATTAGCATCAGGAAACACCAGA | -0.642 |
| TTTGACTTCAGGATAACCTGAA | 0.794 |
| TAACCTGAATGGTATGTCCATC | -1.33 |
| TTAGGTTAATAGGAGACTGGTA | -0.274 |
| AAAAGCTTTGAAATTAACCGTG | -0.175 |
| TTTGAGGATAAACTGAAGGTGC | -0.117 |
| TTCTTCTATCTGTAGCTGGGAT | -0.262 |
| TTGGTGACTTCACAGTCTCGGC | -0.936 |
| TATAGGACCATTGTCTTCCTCC | -0.229 |
| AAAGCTTTGAAATTAACCGTGT | 0.986 |
